The structures appear in SMILES notation. A number with no mark means an inactive call. Records with an inconclusive call do not appear. Calls of active or inactive are those of the source. Calls come from the whole dose curve; as a rule, active = well fitted curve in the direction sought with a large enough effect in the repeat runs; inconclusive = weak or mixed curves; inactive = no such curve, though single readings can be large; an effect the other way counts as inactive or inconclusive.

Here are results for seven compounds from PubChem BioAssay (Tox21).

Assay [1] in a line: A CellTox Green Cytotoxicity Assay to monitor cytotoxicity in HEK293 cells - 40 hour (AID 1224871). Note: nearly all actives have a fitted effect of over 45% in size. Summed up: (§1)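 Fluorescence intensity, read at 0, 8, 16, 24, 32 and 40 h of compound treatment, reflected dye binding to DNA of dead HEK293 cells; compounds (23 nL, DMSO) were added 5 h after plating cells with reagent.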
Assay [2] can be described thus: qHTS RealTime-Glo MT Cell Viability Assay in HEK293 cells - 16 hour (AID 1224872). For activity change, negative = cytotoxicity: top concentration of the series differs between compounds. Note: nearly all actives have a fitted effect of over 50% in size. Note: potency is the fitted concentration of half-maximal effect. Summed up:
(§2)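 Tox21 10K qHTS, HEK293, 600 cells/well, RealTime-Glo reagent co-dispensed with cells; 5 h preincubation, compound by pintool, 37 C, luminescence at 0–40 h.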

The nature of assay [3]: qHTS RealTime-Glo MT Cell Viability Assay in HepG2 cells - 8 hour (AID 1224873). Note: nearly all actives have a fitted effect of over 55% in size. In a few lines:
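Real-time viability: cells seeded at 600 per well together with NanoLuc and cell-permeant prosubstrate, compounds added after 5 h incubation. Luminescence tracked at 0, 8, 16, 24, 32 and 40 h of exposure.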

Assay [4] in a line: qHTS RealTime-Glo MT Cell Viability Assay in HEK293 cells - 40 hour (AID 1224874). Note: nearly all actives have a fitted effect of over 50% in size. Note: potency is the fitted concentration of half-maximal effect. To be noted: RealTime-Glo luminescence; max response: stronger effect = lower value. Summed up:
(§3)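 Viable HEK293 cells reduce a cell-permeant prosubstrate; the product diffuses out and is consumed by NanoLuc in the medium to give light. Compounds went in after a 5 h incubation and plates were read over the treatment course.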
A general note: Quantitative high-throughput screening tests each substance at several concentrations.

Assay [5] in a line: A CellTox Green Cytotoxicity Assay to monitor cytotoxicity in HEK293 cells - 24 hour (AID 1224875). Note: series mostly up to about 77 µM; nearly all actives have a fitted effect of over 45% in size. In a few lines:
as §1

A short description of assay [6]: A CellTox Green Cytotoxicity Assay to monitor cytotoxicity in HepG2 cells - 16 hour (AID 1224876). Note: nearly all actives have a fitted effect of over 45% in size. In a few lines: (§4)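 Using 1536-well format, dye-containing HepG2 suspension was seeded, allowed 5 h at 37 C/5% CO2, dosed by pintool with compounds, positive and negative controls, and imaged for fluorescence across 40 h.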
A short description of assay [7]: qHTS RealTime-Glo MT Cell Viability Assay in HepG2 cells - 32 hour (AID 1224877). Note: nearly all actives have a fitted effect of over 55% in size. In a few lines: (§5)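 Cells + NanoLuc/prosubstrate dispensed (600 cells/well) → 5 h at 37 C/5% CO2 → compounds in DMSO transferred → 40 h incubation at 37 C, luminescence read at 0, 8, 16, 24, 32, 40 h.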
Assay [8] in a line: A CellTox Green Cytotoxicity Assay to monitor cytotoxicity in HepG2 cells - 24 hour (AID 1224878). Note: nearly all actives have a fitted effect of over 45% in size. Summed up:
as §4

Assay [9] in a line: A CellTox Green Cytotoxicity Assay to monitor cytotoxicity in HepG2 cells - 40 hour (AID 1224879). Note: nearly all actives have a fitted effect of over 40% in size. Summed up: as §4
The nature of assay [10]: qHTS RealTime-Glo MT Cell Viability Assay in HEK293 cells - 0 hour (AID 1224880). Summed up: as §3
The nature of assay [11]: A CellTox Green Cytotoxicity Assay to monitor cytotoxicity in HEK293 cells - 32 hour (AID 1224881). Note: nearly all actives have a fitted effect of over 40% in size. Summed up: as §1
Assay [12] in a line: A CellTox Green Cytotoxicity Assay to monitor cytotoxicity in HepG2 cells - 0 hour (AID 1224882). Note: nearly all actives have a fitted effect of over 35% in size. Summed up: as §4
Assay [13] can be described thus: A CellTox Green Cytotoxicity Assay to monitor cytotoxicity in HepG2 cells - 32 hour (AID 1224883). Note: nearly all actives have a fitted effect of over 50% in size. In a few lines: as §4
A short description of assay [14]: A CellTox Green Cytotoxicity Assay to monitor cytotoxicity in HEK293 cells - 8 hour (AID 1224884). Note: nearly all actives have a fitted effect of over 35% in size. Summed up:
as §1

Assay [15] can be described thus: qHTS RealTime-Glo MT Cell Viability Assay in HepG2 cells - 16 hour (AID 1224885). Note: nearly all actives have a fitted effect of over 50% in size. Summed up:
as §5

Assay [16] is described as follows: qHTS RealTime-Glo MT Cell Viability Assay in HEK293 cells - 24 hour (AID 1224886). For activity change, negative = cytotoxicity: top concentration of the series differs between compounds. Note: nearly all actives have a fitted effect of over 50% in size. Note: potency is the fitted concentration of half-maximal effect. Summed up: as §2
A short description of assay [17]: qHTS RealTime-Glo MT Cell Viability Assay in HEK293 cells - 8 hour (AID 1224887). For activity change, negative = cytotoxicity: top concentration of the series differs between compounds. Note: nearly all actives have a fitted effect of over 50% in size. Note: potency is the fitted concentration of half-maximal effect. Summed up: as §3
Assay [18] can be described thus: A CellTox Green Cytotoxicity Assay to monitor cytotoxicity in HEK293 cells - 16 hour (AID 1224888). Note: nearly all actives have a fitted effect of over 35% in size. Summed up:
as §1

Assay [19] in a line: qHTS RealTime-Glo MT Cell Viability Assay in HepG2 cells - 0 hour (AID 1224889). Note: nearly all actives have a fitted effect of over 50% in size. In a few lines: as §5
Assay [20] is described as follows: A CellTox Green Cytotoxicity Assay to monitor cytotoxicity in HepG2 cells - 8 hour (AID 1224890). Note: nearly all actives have a fitted effect of over 45% in size. In a few lines: as §4
% is set by controls: 0 for no effect and ±100 for the full control effect.

Regarding `COc1cc(C)c(Cc2cnc(N)nc2N)cc1OC`, the Potency entry in assay [1], in assay [2], in assay [5], in assay [6], in assay [7] and in [8] was “inactive” in each case. In addition, the Potency result in assay [9], in assay [10], in assay [11], in assay [12], in assay [13] and in assay [14] was “inactive” each time. In addition, the Potency result in [16], in [17], in assay [18], in assay [19] and in assay [20] was “inactive” each time. Besides, the outcome in [3] and in assay [15] was inactive. Further, the max response in [4] was 5.82%.
For `Nc1ccc(F)cc1F`, the Potency result in assay [1], in assay [2], in assay [5], in assay [6], in assay [7] and in assay [8] was “inactive” throughout. The Potency entry in [9], in assay [10], in assay [11], in assay [12], in assay [13] and in assay [14] was “inactive” in each case. Moreover, the Potency result in assay [16], in assay [17], in [18], in assay [19] and in assay [20] was “inactive” throughout. Moreover, the compound was classed as inactive in assay [3] and in assay [15]. Moreover, the max response in assay [4] was -13.8%.
As to `COc1ccc(/C(C)=C/C(=O)O)c(OC)c1`, the Potency entry in [1], in assay [2], in assay [5], in [6], in assay [7] and in assay [8] was “inactive” in each case. The Potency result in assay [9], in [10], in assay [11], in [12], in assay [13] and in [14] was “inactive” in each case. Also, the Potency entry in assay [16], in [17], in [18], in [19] and in [20] was “inactive” each time. In addition, the compound was classed as inactive in [3] and in assay [15]. Besides, the max response in assay [4] was 6.45%.
Consider `COc1ccnc2c1CCCCC2S(=O)c1nc2ccccc2[nH]1` (stereo not given), for which the Potency entry in [1], in assay [5], in assay [6], in [7], in assay [8] and in assay [9] was “inactive” in each case. Also, the Potency result in [10], in [11], in assay [12], in assay [13], in [14] and in assay [18] was “inactive” throughout. Besides, the Potency result in assay [19] and in assay [20] was “inactive” throughout. Also, the Potency in assay [2] is 9.52 µM (active); in [4], 7.56 µM (active); in assay [16] it was 6.01 µM (active); in [17], 8.49 µM (active). Also, the compound was called inactive in assay [3] and in assay [15].
Consider `c1ccc(-c2ccc(-c3ccccc3)cc2)cc1`, for which the cytotoxicity increase is -4.32% [at 15.8 µM] in [1]; -3.4% [at 15.8 µM] in [6]; 1.53% [at 15.8 µM] in assay [9]; -3.83% [at 15.8 µM] in [11]; 2.09% [at 15.8 µM] in [13]; -5.69% [at 15.8 µM] in assay [14]. For the same compound, the cytotoxicity increase in [20] was -1.41% [at 15.8 µM]. For the same compound, the activity change, negative = cytotoxicity is 0.695% [at 15.8 µM] in [2]; 1.15% [at 15.8 µM] in [10]; 0.629% [at 15.8 µM] in [16]; 0.793% [at 15.8 µM] in [17]; -2.66% [at 15.8 µM] in [19]. Besides, in assay [3], the viability change, negative = cytotoxic is 0.239% [at 15.8 µM]. The max response in assay [4] is 0.336%. Also, the activity change was -5.55% [at 15.8 µM, stronger effect = higher value] in [5] and -4.6% [at 15.8 µM, stronger effect = higher value] in assay [18]. Also, the activity change, negative = cytotoxic in assay [7] was 2.08% [at 15.8 µM]; in assay [15], 0.423% [at 15.8 µM]. For the same compound, the cytotoxicity in [8] was -1.79% [at 15.8 µM]; in assay [12], 0.432% [at 15.8 µM].
Take `CC1(C)CC(=O)CC(C)(C)N1`: the Potency result in assay [1], in [2], in assay [5], in [6], in assay [7] and in [8] was “inactive” in each case. Moreover, the Potency entry in assay [9], in assay [10], in [11], in assay [12], in [13] and in assay [14] was “inactive” throughout. Moreover, the Potency result in [16], in assay [17], in [18], in [19] and in assay [20] was “inactive” throughout. The result in assay [3] and in [15] was inactive. Moreover, the max response in assay [4] is 0.817%.
On to `CCC1=C(C)CN(C(=O)NCCc2ccc(S(=O)(=O)NC(=O)NC3CCC(C)CC3)cc2)C1=O` (stereo not given), for which the Potency entry in assay [1], in [2], in assay [5], in assay [6], in [7] and in assay [8] was “inactive” throughout. Besides, the Potency entry in assay [9], in assay [10], in [11], in [12], in assay [13] and in [14] was “inactive” each time. Besides, the Potency entry in assay [16], in assay [17], in assay [18], in assay [19] and in [20] was “inactive” in each case. Besides, the compound was classed as inactive in [3] and in assay [15]. In [4], the max response is -23%.
